Consider two molecules from ChEMBL document CHEMBL1201862, “PubChem BioAssay data set” (2004).

Several values for one entry are separate records, joined by “and”; a condition that tells them apart may be missing. Equal values may be shown once. Hit rate of the full screen: of about 75,000 compounds, about 5,700 (7.6%) were called active. About 7% were inconclusive and are not listed. The rule behind the calls is not given here. The entries come from a sample that favours actives as a whole.

The test addresses T1, 3-hydroxyacyl-CoA dehydrogenase type-2 (Homo sapiens) (UniProt Q99714).
T1 sequence (whole entry): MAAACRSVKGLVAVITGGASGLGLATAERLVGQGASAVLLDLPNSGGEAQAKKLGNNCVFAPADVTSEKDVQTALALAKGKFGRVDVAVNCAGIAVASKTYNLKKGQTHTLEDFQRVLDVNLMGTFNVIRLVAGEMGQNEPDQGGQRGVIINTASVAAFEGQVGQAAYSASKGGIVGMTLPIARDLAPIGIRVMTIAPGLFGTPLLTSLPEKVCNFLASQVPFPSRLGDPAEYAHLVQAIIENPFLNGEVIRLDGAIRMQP
The test can be described thus: qHTS Assay for Inhibitors of HSD17B4, hydroxysteroid (17-beta) dehydrogenase 4. The class given is functional.
On to `O=C(O)c1cc(-c2ccc(F)cc2F)ccc1O`, for which the Potency is 31.6 µM (active) and 12.6 µM (active). On to `Cc1c(OCC(=O)OC(C)C)ccc2c3c(c(=O)oc12)CCC3`, for which the Potency result was “inactive”.
